Several values for one entry are separate records, joined by “and”; a condition that tells them apart may be missing. Identical values can stand only once. The whole screen tested about 300,000 compounds, of which about 480 (0.16%) were called active.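 How the source made its calls: active means inhibition over 29.93%, a cutoff 3 SD above the screen mean, later confirmed by dose response; inconclusive means inhibition over 29.93% but no dose response follow-up; inactive means inhibition at most 29.93% or unconfirmed.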 A selection follows. Measured potencies and affinities stand elsewhere.
test: PhoP-dependent GFP reporter repression – Salmonella Typhimurium, primary screen (AID 1863);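 further: 0% = low Mg2+ inducing control and 100% = high Mg2+ repressing control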; conditions: S. Typhimurium PhoP-regulated promoter GFP reporter, 4 h; at 50 µM; hits give high values

inhibition, inactive:
COCCNC(=O)C1CCC(Cn2c(=S)[nH]c3ccccc3c2=O)CC1 (stereo not given) 4.17%
Cc1ccc2oc(=O)c(/C=C(\O)C(C)(C)C)nc2c1 -0.34%
CC(C)(C)/C(O)=C/c1nc2ccccc2oc1=O -5.43%
CC(=O)Nc1ccc(CN(C)CC2CCCN(CCc3cccc(C(F)(F)F)c3)C2)cc1 (stereo not given) 8.69%
COc1ccccc1N=CC=C1OC(C)(C)C(C)(C)O1 -3.09%
CCC[C@@H](CNC)NC[C@H](Cc1ccccc1)NCCCCc1ccccc1 3.18%
CC(Cc1cccc(C(F)(F)F)c1)NCCOC(=O)c1ccccc1 (stereo not given) -9.48% and -7.52%
CNC[C@@H](C)NC[C@@H](Cc1ccccc1)NCCc1ccccc1 9.81%
CCC[C@H](CN[C@@H](CNC)[C@H](C)CC)NCCc1cc(C(F)(F)F)cc(C(F)(F)F)c1 19.5%
Cc1ccccc1-c1noc(CCC(=O)NCC2CCCO2)n1 (stereo not given) 6.26%
O=C1OCCC/C1=C\c1ccc2c(c1)OCO2 1.4%
O=C(Cc1nc2ccccc2[nH]1)c1cccc([N+](=O)[O-])c1 -11.1%
CCC(=O)N1C(=O)C2(Nc3ccccc3N2)c2ccccc21 -1.88%
CC(C)(C)c1ccc(NC(=O)COC(=O)c2ccc(NS(=O)(=O)c3ccc(F)c(F)c3)cc2)cc1 1.23%
COc1ccc(Cc2c(N)nc(N)nc2N)cc1 2.89%
CCCCOc1ccc(CN(C)c2ncnc(N)n2)cc1 -10.1%
CCCOc1ccc(Cc2nc(N)nc(N)n2)cc1 20.1%
Cc1cc(=O)[nH]c(Cc2ccc(OC(C)C)cc2)n1 10.3%
COc1cc(C)c(Cc2cnc(N)nc2N)cc1OC -1.03%
CC(C)Oc1ccc(Cc2cnc(=S)[nH]c2N)cc1 5.16%
O=C(Nc1ccc(N2CCOCC2)c(Cl)c1)c1ccc(F)cc1 -2.15%
S=C(NCC1CCCO1)c1ccc(Br)cc1 (stereo not given) 2.88%
CCOC(=O)C1(C)/C(=N/Nc2ccccc2)C(=O)C(=O)N1c1ccccc1 (stereo not given) -7.22%
CCCn1cnnc1CNC(=O)C1CCC(=O)N(CCCc2ccccc2)C1 (stereo not given) 2.57%
CCOC(=O)c1cc(S(=O)(=O)NCC2CCN(Cc3cccc(C)c3)CC2)cn1C 1.53%
O=C(Nc1ccnn1C1CCN(C(=O)c2c(F)cccc2F)CC1)C1CC1 -1.51%
Cc1ncc(CN2CCCC(CCC(=O)NCc3ccc(F)c(F)c3)C2)s1 (stereo not given) -2.44%
Cn1cnc([N+](=O)[O-])c1Oc1ccccc1 21.7%
Cn1cnc([N+](=O)[O-])c1Oc1ccc2ccccc2c1 16.2%
CCCCCCC(C)n1[nH]c(=O)cc1N (stereo not given) 0.2%
Cc1ccc(-c2noc(CN3C(C)CCCC3C)n2)cc1 (stereo not given) 3.05%
Cc1ccc(C(=O)NC2CCCCC2)cc1S(=O)(=O)N1CCCC1 4.45%
CS(=O)(=O)c1ccc(C(=O)NCc2ccccc2F)cc1 -3.92%
O=C(O)c1cc(S(=O)(=O)NC(CO)C(O)c2ccc([N+](=O)[O-])cc2)ccc1Br (stereo not given) 8.08%
Cc1ccc(NC(=S)NC(CO)C(O)c2ccc([N+](=O)[O-])cc2)cc1 (stereo not given) 8.17%
CS(=O)(=O)c1ccc(C(=O)NC(Cc2ccccc2)c2ccccc2)cc1 (stereo not given) 4.54%
Cc1cccc(CN2CCN(Cc3cccc(-n4cccn4)c3)CC2CCO)n1 (stereo not given) -2.39%
O=C1CCN(Cc2ccc(Cl)cc2)N1 -4.83%
CC(=O)c1cccc(S(=O)(=O)Nc2ccc(N3CCOCC3)cc2)c1 -4.4%
NCCCC[C@H]1CN=C(N)N1CCCCC1CCCCC1 11.9%
CCCCN1C(N)=NC[C@@H]1c1ccccc1 -3.32%
CCCCN1C(N)=NC[C@@H]1Cc1ccc(O)cc1 0.58%
CCCCN1C(N)=NC[C@H]1Cc1ccc(O)cc1 5.24%
NC1=NC[C@H](c2ccccc2)N1CC1CCCCC1 -3.43%
NC1=NC[C@@H](Cc2ccc(O)cc2)N1CC1CCCCC1 -0.19%
NC1=NC[C@@H](Cc2ccc(O)cc2)N1CCC12CC3CC(CC(C3)C1)C2 -0.89%
NC1=NC[C@H](Cc2ccc(O)cc2)N1CC1CCCCC1 3.06%
Cc1ccccc1OCC(=O)Nc1ccc(N2CCN(C)CC2)c(Cl)c1 5.97%
COC(=O)c1ccc(OCC(=O)c2ccc(C)c(C)c2)cc1 -11.3%
CCOC(=O)c1c(-c2ccccc2)nc2cc(C)ccn12 -0.32%
Nc1nonc1NN=C1CCCCC1 2.62%
COc1ccc(N(CC(=O)NC2CCCC2)C(=O)c2ccc(C)s2)cc1OC -1.51%
Cc1ccc(S(=O)(=O)N/N=C/c2cccs2)cc1 1.58%
COc1ccc(OC)c(S(=O)(=O)CC(O)CS(=O)(=O)c2ccccc2)c1 (stereo not given) -7.1%
O=C(CC1C(=O)NCCN1CCCc1ccccc1)NCCc1ccccc1F (stereo not given) 5.1%
NC1=NC[C@H](Cc2ccccc2)N1CC1CCCCC1 -1.5%
CN(C)C1=NC[C@H](Cc2ccccc2)N1CCCC1CCCC1 -2.38%
Cc1nn(-c2ccccc2)c(N2CCCC2)c1/C=N/NC(=O)c1ccccc1O -4.47%
O=C(Oc1ccc(/C=N/NC(=O)c2ccccc2O)cc1)c1ccccc1 -2.42%
Cc1ccc(CCNC(=O)C2CCCN(S(=O)(=O)c3c(C)nn(C)c3C)C2)cc1 (stereo not given) -2.59%
Cc1[nH]c2ccccc2c1C(=O)CSC(=S)N1CCCCC1 -9.67%
O=C(Cc1nnc(NC(=O)Nc2ccccc2)s1)Nc1ccccc1 0.5%
Cc1cccc(NC(=S)N2CCC(N(C)CC3CCCO3)CC2)c1 (stereo not given) 2.69%
CCC(C)(C)c1ccc(OCC(=O)N(C)C)c(C(C)(C)CC)c1 -2.72%
Cc1cc[n+](CC[n+]2ccc(C)cc2)cc1 6.23%
Cc1cc(C(C)(C)C)ccc1OCCCCN1CCCC1 -7.85%
CCC(C)(C)c1ccc(OCCCC[n+]2cccc(C)c2)c(C(C)(C)CC)c1 25.6%
Cc1nc2c(ncn2-c2ccccc2)c(=O)n1NC(=O)CN1CCN(C)CC1 4.84%
COc1ccc(CNc2ncccc2[N+](=O)[O-])cc1 2.57%
COC(C(=O)Nc1ccc(Br)cc1F)c1ccccc1 (stereo not given) 4.52%
COc1ccc2[nH]cc(/C=N/NS(=O)(=O)c3ccc(C)cc3)c2c1 -5.48%
NC(=S)N/N=C/c1c[nH]c2ccc(OCc3ccccc3)cc12 1.88%
N=c1n(Cc2ccc(Cl)cc2)c2ccccc2n1CC(O)COc1ccccc1 (stereo not given) 3.85%
COc1ccccc1OCC(O)Cn1c(=N)n(Cc2ccccc2)c2ccccc21 (stereo not given) -0.92%
O=C(NC1CCCCC1)C1COc2ccccc2O1 (stereo not given) 1.35%
O=C(N/N=C/C=C/c1ccc([N+](=O)[O-])cc1)c1cccs1 -4.65%
CCCC(=O)Nc1ccc(C(=O)N/N=C/c2ccc([N+](=O)[O-])o2)cc1 -16.6%
O=C(N/N=C/c1ccc([N+](=O)[O-])o1)c1ccncc1 3.52%
Cc1cc(C(=O)N/N=C/c2ccc([N+](=O)[O-])o2)c(C)o1 -2.92%
O=C(N/N=C/C=C/c1ccccc1[N+](=O)[O-])c1cccs1 -10.8%
Cc1scc(C(=O)N/N=C/c2ccco2)c1C 0.79%
OC1CCN(Cc2ccc(OCc3ccccc3)cc2)CC1 2.08%
O=S(=O)(c1ccc(Br)cc1)N1CCN=C1SCc1cccc(F)c1 -2.02%
Cc1c(C(=O)N(Cc2cccc(Br)c2)C2CCS(=O)(=O)C2)oc2ccc(F)cc12 (stereo not given) 3.11%
O=C(ONC1=NCCCCC1)c1ccc(Cl)cc1 -13.6%
Cc1nn(C)c(=O)n1-c1ccccc1 0.59%
O=C(N/N=C/c1ccccc1[N+](=O)[O-])c1cccs1 -1.95%
O=C(N/N=C/c1ccc(Br)s1)c1cccs1 0.89%
O=C(N/N=C\c1ccc(Cl)s1)c1cccs1 -9.8%
O=C(N/N=C\c1cc2c(cc1[N+](=O)[O-])OCO2)c1cccs1 -4.81%
COc1ccccc1NC(=O)Nc1ccc(Cl)c(S(=O)(=O)Nc2ccccc2OC)c1 -18.5%
CCOc1ccc(CN(CC)C(=O)c2ccc3c(c2)[nH]c(=O)c(=O)n3CC)cc1OC 2.8%
COc1ccccc1CCNC(=O)C1(C)CC1(Cl)Cl (stereo not given) -0.33%
O=C(CN1CCN(Cc2ccccc2)CC1)NCc1ccc(Cl)cc1 3.85%
CCOC(=O)C1CCCN(C(=O)c2ccccc2NC(C)=O)C1 (stereo not given) 8.46%
OCCn1c(CSc2nnc(-c3ccco3)n2-c2ccccc2)nc2ccc(Cl)cc21 8.64%
COc1cccc(-c2nc(=S)c3c(n2CCCO)CCCC3)c1 6.79%
CSc1cccc(NC(=S)N(CCCN2CCCC2)Cc2cccs2)c1 2.61%
CN1/C(=C\C=O)C(C)(C)c2ccccc21 4.13%
CN1\C(=C/C=C/C=C/C=[N+](C)C)C(C)(C)c2ccccc21 -18.9%
